Screens from PubChem BioAssay.
OTUD3 block = inhibitors of human OTUD3 deubiquitinase | purified OTUD3, Ub-rhodamine fluorescence, 2 h | inhibition, % at 25 µM | actives 0.7% (n = 47,000) | AID 1645858
Target sequence (Q5T2D3 whole entry, looked up): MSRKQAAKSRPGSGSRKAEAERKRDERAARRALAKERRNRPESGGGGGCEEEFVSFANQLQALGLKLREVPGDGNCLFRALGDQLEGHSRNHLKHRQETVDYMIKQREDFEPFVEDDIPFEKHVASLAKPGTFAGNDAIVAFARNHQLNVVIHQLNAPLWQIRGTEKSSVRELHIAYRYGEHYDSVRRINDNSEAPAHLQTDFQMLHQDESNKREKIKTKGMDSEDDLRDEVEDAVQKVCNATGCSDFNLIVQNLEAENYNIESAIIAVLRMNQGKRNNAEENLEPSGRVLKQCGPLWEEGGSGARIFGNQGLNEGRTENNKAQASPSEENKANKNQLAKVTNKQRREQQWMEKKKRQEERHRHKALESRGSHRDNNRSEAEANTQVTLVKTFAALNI
USP28 inh = inhibitors of human USP28 deubiquitinase | AID 1645857 | actives 3% (n = 47,000) | Q96RU2 | purified USP28, Ub-rhodamine cleavage fluorescence, 30 min | inhibition, % at 25 µM
* marks the source's active call; other numbers are inactive results. Hits are enriched below; roughly 3.4% of the tested compounds scored in any of these assays. Rule as the data show it: active = inhibition above about 30%; inactive = the rest.

For C=C/C(=C/C(=O)C[C@H](C)C[C@@H](C)CC[C@H](O)[C@H](C)C(=O)CC(O)[C@H](C)[C@@H](C)OC(=O)C[C@@H](O)C1=C(C)C(=O)OC1=O)CC (stereo partly drawn) the results were OTUD3 block 89* and USP28 inh 90*.
For CC1CC[C@]2(NC1)O[C@H]1C[C@H]3[C@@H]4CC[C@H]5C[C@@H](O[C@@H]6O[C@H](CO)[C@H](O[C@@H]7O[C@H](CO)[C@@H](O)[C@H](O[C@@H]8OC[C@@H](O)[C@H](O)[C@H]8O)[C@H]7O[C@@H]7O[C@H](CO)[C@@H](O)[C@H](O)[C@H]7O)[C@H](O)[C@H]6O)CC[C@]5(C)[C@H]4CC[C@]3(C)[C@H]1[C@@H]2C (stereo partly drawn) the results were OTUD3 block 13 and USP28 inh 19.
For COC(=O)/C=C/c1ccc(OP(N)(=O)OC)cc1 (stereo not drawn) the results were OTUD3 block 11 and USP28 inh 3.
COc1cccc2c1NC(=O)C21CCN(C(=O)Nc2cccc3ccccc23)CC1 was read as OTUD3 block 16 and USP28 inh 23.
`CC1Oc2cc3c(-c4c(O)cc(O)c5c(O)c6c(cc45)OC(C)C(C)C6=O)c(O)cc(O)c3c(O)c2C(=O)C1C` (stereo not drawn) gave OTUD3 block 84* and USP28 inh 90*.
CCN1CC2ON=C(c3ccccc3C)C2C1 (stereo not drawn) was read as OTUD3 block 8 and USP28 inh 6.
`Cc1nn(Cc2ccccc2Cl)c(C)c1C(=O)Nc1ccc2c(c1)OCCO2` gave OTUD3 block 7 and USP28 inh 13.
Cn1ccnc1CN1CCOC2(CCCN(c3ncccn3)C2)C1 (stereo not drawn) was read as OTUD3 block 12 and USP28 inh 8.
`Cc1nc(NCC2CC2)nc2c1COCC21CCN(CC2CC2)C1` (stereo not drawn) gave OTUD3 block 11 and USP28 inh 14.
`Cc1ccc(CN2CC[C@@H]3[C@@H](CO[C@H]3CNc3ncccn3)C2)o1` gave OTUD3 block -14 and USP28 inh -22.
Cc1nn(Cc2ccccc2)c(Cl)c1C(=O)NC1CCCc2ccccc21 (stereo not drawn) was read as OTUD3 block 13 and USP28 inh 31*.
For CN1CCCC[C@@H]2N(C(=O)Cn3ccc(=O)[nH]c3=O)CCC[C@@]21C the results were OTUD3 block 15 and USP28 inh 11.
N#Cc1ccc(NC(=O)c2ccccc2Oc2ccccc2)cc1Cl was read as OTUD3 block 7 and USP28 inh 18.
`COCCN1CCO[C@H]2CCN(C(=O)c3ccnnc3)CC[C@@H]21` gave OTUD3 block 5 and USP28 inh -4.
Screening COc1c2c(c(O)c3c1C(=O)c1c(cc(O)c(C)c1O)C3=O)-c1c(cc3c(c1O)C(=O)OC3O)CC2 (stereo not drawn) returned OTUD3 block 89* and USP28 inh 88*.
COC1=C(C2=C(OC)C(=O)c3cc4c(c(O)c3C2=O)C(=O)OC(C)C4)C(=O)c2c(cc3c(c2O)C(=O)OC(C)C3)C1=O (stereo not drawn) was read as OTUD3 block 64* and USP28 inh 67*.
C/C=C/C(O)C(C)(C)C1C\C=C/C=C\C=C\C(OC)Cc2nc(co2)C(=O)OC(C(C)(C)C(O)/C=C/C)C/C=C\C2OC2/C=C/C=C\c2nc(co2)C(=O)O1 (stereo not drawn) was read as OTUD3 block -27 and USP28 inh -46.
CN1C(=O)[C@@]23C[C@]4([C@@]56C[C@]78SS[C@](CO)(C(=O)N7[C@@H]5Nc5ccccc56)N(C)C8=O)c5ccccc5N[C@@H]4N2C(=O)[C@]1(CO)SS3 was read as OTUD3 block 18 and USP28 inh -6.
For COc1cc(O)cc2c1C(=O)O[C@@H](C)CCCC(=O)CCCCC2 the results were OTUD3 block 14 and USP28 inh 11.
`COc1cc2c(c3oc4cccc(O)c4c(=O)c13)C1C=COC1O2` (stereo not drawn) gave OTUD3 block 11 and USP28 inh 50*.
For CCN1CCC2(COCc3c(C)nc(-c4ccccc4)nc32)C1 (stereo not drawn) the results were OTUD3 block 5 and USP28 inh 36*.
